High-throughput results from PubChem.
The full list was thinned out, with hits kept by preference.
Giardia killer = Giardia lamblia killing. Giardia lamblia trophozoite viability. activity change, % at 7.66 µM, hits read low. 340,000 compounds, 0.15% hits. AID 540267; in the data active = activity change below about -80%; inconclusive = between about -30% and that limit;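 also: parasites exposed to compound for two days anaerobically before the ATP read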
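Each well holds 100 Giardia trophozoites and compound. After two days (48 hrs) at 37 deg C in anaerobic conditions, ATP is quantified by luminescence.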
RORgamma inh = blocks mouse ROR gamma transcriptional activity | P51450 | Drosophila S2 Gal4-RORgamma UAS-luciferase reporter, 20 h | Potency, µM (series often up to 53.6 µM), most hits filed as inhibitors | 310,000 compounds, 5.4% hits | AID 2551; also: nearly all actives have a fitted effect of over 60% in size
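Luminescence from a UAS-regulated Photinus luciferase reporter in stably transfected Drosophila Schneider cells is measured; decreased signal marks ROR gamma inhibition. Fusion expression is induced by 700 uM copper sulfate for 20 hr.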
ERG-DNA inh = blocks human ERG Ets domain binding to DNA | P11308 | fluorescence polarization, His-ERG Ets domain / labelled DNA | Potency, µM (highest dose often 76.9 µM), actives largely listed as inhibitors | 370,000 compounds, 0.028% hits | AID 624246; active = well fitted inhibition curve with a large enough effect in the polarisation, with a control signal flat; inconclusive = small, poorly fitted or top-dose-only effect, or effect the other way, or a change in a side signal; inactive = no such curve, though single readings can be large or run the other way; the % refers to the polarisation;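 also: polarization taken with two DNA probes labelled with fluorescein and Texas red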
Target sequence (P11308 whole entry, looked up, the tested form may be a part): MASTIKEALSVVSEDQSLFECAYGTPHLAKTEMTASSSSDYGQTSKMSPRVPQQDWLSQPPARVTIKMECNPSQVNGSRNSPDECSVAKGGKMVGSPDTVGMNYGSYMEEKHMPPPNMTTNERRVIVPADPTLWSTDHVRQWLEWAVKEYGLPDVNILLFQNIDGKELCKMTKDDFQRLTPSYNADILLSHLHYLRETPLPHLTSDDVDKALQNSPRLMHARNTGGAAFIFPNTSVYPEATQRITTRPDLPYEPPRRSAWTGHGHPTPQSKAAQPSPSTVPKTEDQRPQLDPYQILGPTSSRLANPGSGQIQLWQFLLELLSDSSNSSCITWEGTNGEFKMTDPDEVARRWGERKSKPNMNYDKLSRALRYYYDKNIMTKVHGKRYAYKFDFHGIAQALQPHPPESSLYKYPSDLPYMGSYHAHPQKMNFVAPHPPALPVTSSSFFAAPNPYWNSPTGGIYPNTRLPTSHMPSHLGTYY
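His-tagged ERG Ets domain (1 uM in the protein solution; 300mM KCl, 50mM Tris-HCl, 1mM EDTA, 1mM DTT, pH 7.5) received compound, then a probe mix of 5 nM fluorescein-DNA and 100nM Texas-615-DNA. Fluorescence polarization was read for both dyes.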
Gal4-VP16 FLuc = counter-screen for ROR gamma inhibitors: Gal4-VP16 reporter; Potency, µM (doses to about 53.6 µM), usual class: inhibitors; Drosophila S2 Gal4-VP16 UAS-luciferase, luminescence, 20 h; 310,000 compounds, 3.5% hits; AID 2546;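 also: Gal4-VP16 expression switched on by copper sulfate through the metallothionein promoter; nearly all actives have a fitted effect of over 50% in size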
a7 integrin act = integrin-mediated muscular dystrophy alleviation activation | alpha7betagal myoblasts, beta-gal FDG fluorescence, 48 h | Potency, µM (series often up to 38.3 µM), actives largely listed as activators | 350,000 compounds, 0.064% hits | AID 624291; also: nearly all actives have a fitted effect of over 60% in size
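alpha7betagal+/- myoblasts (passage 13, 250/well) treated 48 h at 37C with compounds at 1:260 dilution of DMSO stock. Lysed, then beta-galactosidase activity read as FDG fluorescence (ex 480/em 540) after 30 min, with pre-read for autofluorescence.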
Hits are given with their value; . = inactive; ? = inconclusive; / = no result given; [ ] = another dose, or the depositor's remark. Unless noted, calls follow the shape of the dose curve; as a rule, active = well fitted curve in the direction sought with a large enough effect; inconclusive = small, poorly fitted or top-dose-only effect, or another doubt; inactive = no such curve, though single readings can be large; an effect the other way counts as inactive or inconclusive.

SMILES	Giardia killer	RORgamma inh	ERG-DNA inh	Gal4-VP16 FLuc	a7 integrin act
Cc1c(C(C)C)c(=O)n(-c2ccc(S(=O)(=O)NC3CCCCC3)cc2)n1C	.	?	.	11µM	.
Cc1ccc(S(=O)(=O)CCC(=O)OCC(=O)c2cc(C)ccc2C)cc1	.	/	.	/	.
COc1ccc(S(=O)(=O)/N=C2/C=CC(=O)C(C)=C2C)cc1	.	.	.	.	.
Cc1c(C(=O)O/N=C(\N)c2ccccn2)cccc1[N+](=O)[O-]	.	.	.	.	.
COc1ccc(C(=O)Nc2nc3ccccc3[nH]2)cc1S(=O)(=O)N1CCCC1	.	11µM	.	?	.
O=C(CCSc1nnc(-c2ccncc2)o1)Nc1ccccc1	.	.	.	.[0.365 µM]	.
CN(C)C(=O)/C(C#N)=C\c1cc(Br)c(Sc2ccc(Cl)cc2)o1	.	?	.	10µM	.
Cc1nn(C)c(NC(=O)c2ccc(Cl)cc2Cl)c1Br	.	.	.	.	.
CC(C)c1ccc(NC(=O)CN2C(=O)c3ccccc3S2(=O)=O)cc1	.	.	.	.	10µM
S=c1nc(-c2ccc(Cl)cc2)[nH][nH]1	.	8.9µM	.	.	.
CCOc1cccc(C(=O)NC(=S)Nc2ccc3c(c2)OCCO3)c1	.	7.94µM	.	.	.
O=C(Nc1ccc2nc3n(c(=O)c2c1)CCCCC3)C(=O)N1CCN(c2ccccc2F)CC1	.	.	.	.	?
S=C(Nc1ccccc1)Nc1nc2ccccc2n1CCOc1ccccc1	.	1.12µM	.	7.08µM	.
O=C1/C(=C\c2ccc([N+](=O)[O-])cc2)CCc2ccccc21	-91	.	.	?	.
C[C@@H]1C(=O)O[C@@H]1[C@@H](C)CO[Si](c1ccccc1)(c1ccccc1)C(C)(C)C	.	.	/	.	/
O=C(N/N=C/C=C\c1ccco1)c1cccnc1	.	13µM	.	?	.
C/C=C(\C)[C@H](O)C[Si](C)(C)c1ccccc1	/	.	/	.	/
CCOc1ccc(/C=C/C(=O)c2cccs2)cc1	/	22µM	/	.	/
OCc1nc2ccccc2n1CCCc1ccccc1	/	/	/	/	.
COc1cccc(OC)c1C(=O)NC(=S)Nc1ccc2c(c1)OCCO2	.	12.6µM	.	.	.
O=C(c1ccc(CS(=O)c2cccc(Cl)c2)o1)N1CCN(c2ccccn2)CC1 (centres undefined)	.	.	.	.	?
CC(C)(C)C(=O)N/C(N)=N/c1nc2ccccc2o1	.	4µM	.	?	.
Cc1ccc(NC(=O)Cn2c(=O)oc3cc(S(=O)(=O)N4CCC(C)CC4)ccc32)cc1Cl	/	/	.	/	/
Nc1ncnc(Sc2ncccn2)c1[N+](=O)[O-]	.	3.98µM	.	7.08µM	.
CCOc1cccc(C(=O)NC(=S)Nc2ccc(N3CCCC3)cc2)c1	.	2.24µM	.	6.31µM	.
SMILES	Giardia killer	RORgamma inh	ERG-DNA inh	Gal4-VP16 FLuc	a7 integrin act
CCn1c(=O)c2c(nc(SCC(=O)NC3CCCC3)n2C)n(C)c1=O	.	.	.	.	.
COc1ccccc1CNC(=O)c1cc(C(=O)CC(C)C)c[nH]1	.	?	.	.	.
CS(=O)(=O)N(CC(=O)N1CCc2ccccc2C1)Cc1ccccc1	.	.	/	.	.
COc1ccc(/C(C)=N/Nc2nc(C)c(C(C)=O)s2)cc1	.	/	.	/	.
Cc1cccc(NC(=S)NCCc2ccccc2)c1C	.	3.55µM	.	5.01µM	.
COc1ccccc1N=c1c2c([N+](=O)[O-])cc([N+](=O)[O-])cc2n(O)n1-c1ccccc1OC	/	.	/	.	/
Cc1nc2c(-c3ccccc3)c(C)[nH]n2c(=O)c1Cc1ccc(Br)cc1	/	/	.	/	/
COc1cc(NC(=O)CC(C)n2nc(C)cc2C)cc(OC)c1 (centres undefined)	/	/	.	/	/
COc1ccc(-c2csc(Nc3cc(C)ccn3)n2)cc1C	.	?	.	.	.
CC(Sc1nnc(COc2ccc(Cl)cc2)n1-c1ccccc1)C(=O)O (centres undefined)	.	.	.	.	.
C/C(=N\NC(=O)c1cc(Br)ccc1O)c1cccc(NC(=O)c2ccccc2F)c1	.	11µM	.	.	?
CNC(=S)N1N=C(c2ccc(C)cc2)CC1c1cc(OC)ccc1OC (centres undefined)	.	13µM	.	.	.
COc1ccc(-c2nc3sc(CCNC(=O)C(=O)Nc4cccc(NC(C)=O)c4)c(C)n3n2)cc1	/	/	.	/	/
Cc1ccccc1Cn1c(-c2cncs2)nc2ccccc21	.	.	.	.	.
CCc1c(C)sc(NC(=O)c2noc(C)c2[N+](=O)[O-])c1C#N	.	18µM	.	?	.
[O-]/C(=C(\C(=S)Nc1cccc2ccccc12)[n+]1ccccc1)c1ccc2c(c1)OCCO2	.	13µM	.	?	.
CC(C)(C)N1C(=O)[C@H]2[C@H]3[C@H](O)[C@H](O)C/C(=N/NC(=O)OCc4ccccc4)[C@H]3CC[C@@H]2C1=O	/	.[10 µM]	/	.[10 µM]	/
O=C(Cn1c(=S)[nH]c2ccccc21)c1ccccc1	.	10µM	.	?	.
S=C(NCC1CC1)N/N=C/c1ccccc1Cl	.	5.6µM	.	?	.
C/C(=N\NC(=O)c1ccc(Cl)cc1)c1cccs1	.	7.1µM	.	16µM	.
Cc1ccc(C(O)(C(=O)NNc2ccccn2)c2ccc(C)cc2)cc1	.	10µM	.	?	.
COc1ccccc1/C=C/C(=O)NCC(=O)N/N=C/c1cc(Br)ccc1OC	.	12.6µM	.	.	.
Cc1ccc(-c2csc(C3C(N)=NC(S)=C(C#N)C34CCCCC4)n2)cc1 (centres undefined)	.	5µM	.	?	.
O=C(CC1CC2CCC1C2)Nc1nc(-c2ccccn2)cs1 (centres undefined)	.	3.2µM	.	13µM	.
O=C(N/N=C/c1ccco1)c1ccncc1	.	?	.	?	.[7.66 µM]
SMILES	Giardia killer	RORgamma inh	ERG-DNA inh	Gal4-VP16 FLuc	a7 integrin act
COC(=O)C1Cc2ccccc2CN1C(=O)CCl (centres undefined)	.	.	.	.	.
Cc1ccc(C(C(=O)NCc2ccco2)N(C(=O)CNC(=O)c2cccs2)c2c(C)cc(C)cc2C)cc1 (centres undefined)	.	?	.	.	.
CC1CCCCN1c1ncnc(N)c1[N+](=O)[O-] (centres undefined)	.	.	.	.	4.5µM
COCCCn1c(=S)[nH]c2c(sc3ccccc32)c1=O	.	1.3µM	.	?	.
O=C(NCC(O)c1ccccc1)c1ccc(Cl)c(S(=O)(=O)N2CCCC2)c1 (centres undefined)	.	/	.	/	.
C/C(=N\Nc1nccnc1Cl)c1c(F)c(F)c(F)c(F)c1F	.	8.91µM	.	?	.
